Experimental data published in PubChem BioAssay.
Active and inactive are the calls of the source.

Key:
[1] = system: PRMT1 (protein arginine N-methyltransferase 1); test: PRMT1 binders on small-molecule microarrays, primary screen, biochemical, small-molecule microarray, 635 nm fluorescence (AID 1088); conditions: small-molecule microarray binding, higher = more signal;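 note: binding of Prmt1 protein to compounds spotted on small-molecule microarray slides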
[2] = yeast growth modulation, basal conditions, primary screen, YJM789 clinical isolate, OD600, 24 h (AID 1089);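 note: growth of clinical yeast isolate S. cerevisiae YJM 789 seeded 1000 cells per well; test concentration not given here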; conditions: S. cerevisiae YJM789 growth, higher = more signal, called active from +8 up or from −8 down
[3] = fission yeast growth modulation, primary screen, strain 972, OD600, 24 h, no modulator (AID 1090);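 note: basal condition with compound alone and no growth modifier present; test concentration not given here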; conditions: S. pombe 972 growth, higher = more signal, called active from +8 up or from −8 down
[4] = S. cerevisiae growth modulation with rapamycin, primary screen, strain BY4716, OD600, 96 h (AID 1091); conditions: higher = more signal, called active from +8 up or from −8 down; note: test concentration not given here
[5] = target: Torsin-1A-interacting protein 2 (Homo sapiens) (UniProt Q8NFQ8); test: LULL1 binders on small-molecule microarray, primary screen, cell lysate, human LULL1 lysate, 635/667 nm fluorescence (AID 1092); conditions: hLULL1 lysate binding, 635 nm fluorescence, higher = more signal;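 note: probe is lysate of COS7 cells overexpressing human LULL1; score merges per-feature 667 nm fluorescence with signal-to-noise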
[6] = E. coli growth modulation, two-sided OD650, primary screen, E. coli filamentation project, strain DRC41, 24 h (AID 1093); conditions: OD650, 24 h, higher = more signal, called active from +8 up or from −8 down;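 note: MC1000 strain lacking acrAB efflux and sulA so SOS filamentation is blocked; test concentration not given here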
[7] = small-molecule microarray binders of probe aLefty2, primary screen, biochemical, biotinylated probe, 635/667 nm fluorescence (AID 1094); conditions: higher = more signal;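 note: score merges spot fluorescence near 667 nm with spot signal-to-noise ratio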
[8] = system: Noggin (protein binding on small-molecule microarray); test: Noggin binders on small-molecule microarray, primary screen, biochemical, 635/667 nm fluorescence (AID 1095); conditions: 635 nm fluorescence, higher = more signal;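 note: score merges 667 nm feature fluorescence with signal to noise over triplicate slides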
[9] = target: Neurogenic locus notch homolog protein 3 (Homo sapiens) (UniProt Q9UM47); test: NOTCH3 binders on small-molecule microarray, primary screen, biochemical, 635/667 nm fluorescence (AID 1096); conditions: NOTCH3 binding, 635 nm fluorescence, higher = more signal
[10] = small-molecule microarray binders of probe aEGFR, primary screen, biochemical, biotinylated probe, 635/667 nm fluorescence (AID 1097); conditions: higher = more signal;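 note: probe is a biotinylated anti-EGFR antibody binding compounds printed on slides; score combines fluorescence near 667 nm and signal to noise of each spot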
[11] = system: Plasmodium falciparum Sir2 (PF13_0152, Sir2A); test: pfSir2 binders on small-molecule microarrays, primary screen, biochemical, small-molecule microarray, 635 nm fluorescence (AID 1098); conditions: small-molecule microarray binding, fluorescence 635 nm; higher = more signal;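 note: score merges spot fluorescence intensity with its signal-to-noise ratio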
[12] = small-molecule microarray binders of probe aDKK1, primary screen, biochemical, biotinylated probe, 635/667 nm fluorescence (AID 1099); conditions: higher = more signal;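 note: score merges 667nm spot fluorescence with signal to noise across triplicate slides; reference of the scale not given here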
[13] = small-molecule microarray binders of probe aCHRDL2, primary screen, biochemical, biotinylated probe, 635/667 nm fluorescence (AID 1100); conditions: higher = more signal
[14] = splicing luciferase reporter signal modulators, primary screen, spliceosome inhibition project, cell-based, HEK293, splice +/- reporter (AID 1101); conditions: luminescence, 24 h, higher = more signal, called active from +8 up or from −8 down;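 note: HEK293 cells carrying a splicing-competent luciferase reporter gene; test concentration not given here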
[15] = target: Fibroblast growth factor 10 (Homo sapiens) (UniProt O15520); test: FGF10 binders on small-molecule microarrays, primary screen, biochemical, small-molecule microarray, 635 nm fluorescence (AID 1102); conditions: FGF10 binding, fluorescence 635 nm, higher = more signal
[16] = system: glycogen synthase kinase-3 (GSK3A per assay name; protocol says GSK3B); test: GSK3 binders on small-molecule microarrays, primary screen, biochemical, small-molecule microarray, 635 nm fluorescence, GSK3A (AID 1103); conditions: small-molecule microarray binding, fluorescence 635 nm; higher = more signal; note: the record names both GSK3A and GSK3B
[17] = target: Epidermal growth factor receptor (Homo sapiens) (UniProt P00533); test: EGFR binders on small-molecule microarrays, primary screen, biochemical, small-molecule microarray, 635 nm fluorescence (AID 1104); conditions: EGFR binding, higher = more signal;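 note: score merges 667 nm emission intensity with spot signal to noise over triplicate slides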
[18] = target: Follistatin-related protein 3 (Homo sapiens) (UniProt O95633); test: FSTL3 binders on small-molecule microarrays, primary screen, biochemical, small-molecule microarray, 635 nm fluorescence (AID 1105); conditions: FSTL3 binding, higher = more signal;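 note: score merges emission near 667 nm and signal to noise per printed spot across three slides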
[19] = target: Dickkopf-related protein 1 (Homo sapiens) (UniProt O94907); test: DKK1 binders on small-molecule microarrays, primary screen, biochemical, small-molecule microarray, 635 nm fluorescence scan (AID 1106); conditions: DKK1 binding, higher = more signal;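 note: score merges emission near 667 nm with signal to noise over three replicate slides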
[20] = system: Inhibin beta A chain (activin A); test: INHBA (activin A) binders on microarrays, primary screen, biochemical, small-molecule microarray, 635 nm fluorescence scan (AID 1107); conditions: small-molecule microarray binding, higher = more signal;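 note: mouse activin A protein probed at 4.33 µg/mL on printed slides; score merges bound-protein fluorescence near 667 nm with spot signal-to-noise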

Chain of Fibroblast growth factor 10 (Homo sapiens) (O15520 whole entry, looked up): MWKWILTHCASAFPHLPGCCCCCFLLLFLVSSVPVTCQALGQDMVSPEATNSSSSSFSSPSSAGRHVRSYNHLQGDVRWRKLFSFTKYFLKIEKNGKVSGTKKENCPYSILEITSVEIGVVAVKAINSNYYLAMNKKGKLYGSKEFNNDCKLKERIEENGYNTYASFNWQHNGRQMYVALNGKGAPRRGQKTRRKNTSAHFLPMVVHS
Chain of Dickkopf-related protein 1 (Homo sapiens) (O94907 whole entry, looked up): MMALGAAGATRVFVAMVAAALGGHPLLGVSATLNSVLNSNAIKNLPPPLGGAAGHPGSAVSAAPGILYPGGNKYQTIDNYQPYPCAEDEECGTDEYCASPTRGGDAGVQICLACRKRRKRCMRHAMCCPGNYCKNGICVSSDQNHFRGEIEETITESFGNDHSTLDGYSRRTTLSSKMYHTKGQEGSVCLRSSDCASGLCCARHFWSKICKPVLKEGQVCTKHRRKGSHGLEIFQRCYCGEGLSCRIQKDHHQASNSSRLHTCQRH
Chain of Neurogenic locus notch homolog protein 3 (Homo sapiens) (Q9UM47 whole entry, looked up): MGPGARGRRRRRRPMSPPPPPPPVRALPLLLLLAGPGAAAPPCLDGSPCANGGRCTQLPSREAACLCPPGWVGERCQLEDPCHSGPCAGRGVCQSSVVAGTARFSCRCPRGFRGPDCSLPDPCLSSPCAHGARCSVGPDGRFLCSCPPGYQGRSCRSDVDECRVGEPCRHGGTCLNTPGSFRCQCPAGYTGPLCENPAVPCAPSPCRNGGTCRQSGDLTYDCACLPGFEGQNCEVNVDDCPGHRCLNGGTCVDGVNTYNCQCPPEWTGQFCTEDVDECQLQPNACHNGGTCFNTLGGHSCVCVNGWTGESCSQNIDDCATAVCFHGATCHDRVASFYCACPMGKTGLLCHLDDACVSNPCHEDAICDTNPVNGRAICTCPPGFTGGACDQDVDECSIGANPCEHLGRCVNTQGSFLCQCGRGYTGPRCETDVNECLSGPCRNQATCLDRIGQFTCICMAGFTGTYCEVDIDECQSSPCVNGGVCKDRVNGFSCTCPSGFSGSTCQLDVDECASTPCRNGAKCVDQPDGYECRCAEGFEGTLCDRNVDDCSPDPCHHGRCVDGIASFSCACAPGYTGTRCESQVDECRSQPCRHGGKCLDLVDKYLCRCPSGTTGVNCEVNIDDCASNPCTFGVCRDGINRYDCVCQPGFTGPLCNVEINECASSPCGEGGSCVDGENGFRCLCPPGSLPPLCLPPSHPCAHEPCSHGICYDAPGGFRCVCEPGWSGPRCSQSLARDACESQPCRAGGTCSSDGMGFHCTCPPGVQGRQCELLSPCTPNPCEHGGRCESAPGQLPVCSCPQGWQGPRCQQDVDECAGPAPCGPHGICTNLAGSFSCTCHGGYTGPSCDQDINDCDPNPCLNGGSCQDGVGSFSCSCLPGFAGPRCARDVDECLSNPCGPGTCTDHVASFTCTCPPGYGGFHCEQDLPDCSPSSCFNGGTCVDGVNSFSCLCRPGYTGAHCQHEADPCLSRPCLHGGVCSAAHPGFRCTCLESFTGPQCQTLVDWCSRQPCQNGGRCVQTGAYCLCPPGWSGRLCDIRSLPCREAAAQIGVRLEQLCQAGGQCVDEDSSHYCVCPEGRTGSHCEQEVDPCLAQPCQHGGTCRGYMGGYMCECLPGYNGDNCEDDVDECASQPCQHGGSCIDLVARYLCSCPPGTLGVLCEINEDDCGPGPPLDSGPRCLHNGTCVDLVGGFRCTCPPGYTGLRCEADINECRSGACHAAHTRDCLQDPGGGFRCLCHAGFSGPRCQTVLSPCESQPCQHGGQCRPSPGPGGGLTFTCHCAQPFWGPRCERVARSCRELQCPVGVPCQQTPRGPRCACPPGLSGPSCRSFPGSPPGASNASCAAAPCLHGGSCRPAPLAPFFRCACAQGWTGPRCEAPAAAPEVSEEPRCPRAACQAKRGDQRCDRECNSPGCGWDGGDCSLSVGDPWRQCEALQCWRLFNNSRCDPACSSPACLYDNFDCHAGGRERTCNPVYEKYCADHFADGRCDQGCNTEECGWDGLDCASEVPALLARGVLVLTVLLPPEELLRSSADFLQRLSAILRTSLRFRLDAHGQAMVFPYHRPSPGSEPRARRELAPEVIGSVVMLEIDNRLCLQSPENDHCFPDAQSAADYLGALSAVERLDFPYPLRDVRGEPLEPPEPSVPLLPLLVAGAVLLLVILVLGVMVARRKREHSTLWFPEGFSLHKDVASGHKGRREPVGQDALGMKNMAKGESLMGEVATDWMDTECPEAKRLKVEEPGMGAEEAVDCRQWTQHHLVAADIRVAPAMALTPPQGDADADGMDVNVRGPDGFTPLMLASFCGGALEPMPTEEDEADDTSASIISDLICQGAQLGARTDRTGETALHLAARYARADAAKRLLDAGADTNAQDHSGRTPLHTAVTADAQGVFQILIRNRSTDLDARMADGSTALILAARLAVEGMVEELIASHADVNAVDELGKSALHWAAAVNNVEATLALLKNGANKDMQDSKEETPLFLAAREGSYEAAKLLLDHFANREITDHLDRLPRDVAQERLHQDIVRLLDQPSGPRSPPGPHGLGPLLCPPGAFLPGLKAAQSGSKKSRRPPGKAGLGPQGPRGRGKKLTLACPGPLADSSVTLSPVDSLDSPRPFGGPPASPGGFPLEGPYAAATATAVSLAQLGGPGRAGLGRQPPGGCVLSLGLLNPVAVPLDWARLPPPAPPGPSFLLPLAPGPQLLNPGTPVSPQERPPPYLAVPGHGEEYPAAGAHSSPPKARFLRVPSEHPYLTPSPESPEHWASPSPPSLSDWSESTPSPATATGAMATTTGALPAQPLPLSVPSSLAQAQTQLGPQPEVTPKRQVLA
Chain of Follistatin-related protein 3 (Homo sapiens) (O95633 whole entry, looked up): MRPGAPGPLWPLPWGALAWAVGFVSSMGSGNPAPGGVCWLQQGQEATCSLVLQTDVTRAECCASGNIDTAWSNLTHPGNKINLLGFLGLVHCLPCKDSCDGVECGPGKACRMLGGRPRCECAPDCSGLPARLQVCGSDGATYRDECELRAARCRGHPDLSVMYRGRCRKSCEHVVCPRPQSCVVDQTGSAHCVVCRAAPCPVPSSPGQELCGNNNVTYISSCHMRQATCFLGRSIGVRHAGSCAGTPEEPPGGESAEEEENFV
Chain of Epidermal growth factor receptor (Homo sapiens) (P00533 whole entry, looked up): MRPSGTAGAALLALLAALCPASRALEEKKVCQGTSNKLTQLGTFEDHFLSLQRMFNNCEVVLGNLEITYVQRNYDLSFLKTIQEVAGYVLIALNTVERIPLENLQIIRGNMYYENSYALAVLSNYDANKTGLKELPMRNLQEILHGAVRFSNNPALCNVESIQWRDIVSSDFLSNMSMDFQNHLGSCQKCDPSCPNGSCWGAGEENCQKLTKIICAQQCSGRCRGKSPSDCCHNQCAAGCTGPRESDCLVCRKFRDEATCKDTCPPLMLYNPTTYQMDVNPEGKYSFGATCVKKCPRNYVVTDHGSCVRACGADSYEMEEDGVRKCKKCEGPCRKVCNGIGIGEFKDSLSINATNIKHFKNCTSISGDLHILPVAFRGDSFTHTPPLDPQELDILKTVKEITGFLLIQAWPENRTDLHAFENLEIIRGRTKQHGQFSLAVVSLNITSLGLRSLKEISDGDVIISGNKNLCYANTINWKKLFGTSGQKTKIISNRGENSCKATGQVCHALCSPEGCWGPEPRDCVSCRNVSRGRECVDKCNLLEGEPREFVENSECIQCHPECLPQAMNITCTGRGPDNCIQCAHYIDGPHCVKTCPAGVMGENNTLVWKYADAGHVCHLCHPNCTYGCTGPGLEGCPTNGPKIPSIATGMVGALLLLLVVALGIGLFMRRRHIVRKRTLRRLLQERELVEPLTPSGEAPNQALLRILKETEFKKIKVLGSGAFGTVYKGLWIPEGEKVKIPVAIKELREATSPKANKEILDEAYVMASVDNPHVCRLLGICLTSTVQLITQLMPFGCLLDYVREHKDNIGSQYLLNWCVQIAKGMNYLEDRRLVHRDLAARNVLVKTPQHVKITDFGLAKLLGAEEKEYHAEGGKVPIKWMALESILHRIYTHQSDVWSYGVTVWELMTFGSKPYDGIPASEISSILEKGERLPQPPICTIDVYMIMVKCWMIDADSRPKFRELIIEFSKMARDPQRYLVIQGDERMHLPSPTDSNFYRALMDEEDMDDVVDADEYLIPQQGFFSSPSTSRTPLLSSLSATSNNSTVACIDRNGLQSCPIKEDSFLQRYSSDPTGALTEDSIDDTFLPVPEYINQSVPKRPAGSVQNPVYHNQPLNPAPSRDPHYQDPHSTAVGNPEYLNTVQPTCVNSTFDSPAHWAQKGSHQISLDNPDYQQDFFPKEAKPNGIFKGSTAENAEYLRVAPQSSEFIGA
Chain of Torsin-1A-interacting protein 2 (Homo sapiens) (Q8NFQ8 whole entry, looked up): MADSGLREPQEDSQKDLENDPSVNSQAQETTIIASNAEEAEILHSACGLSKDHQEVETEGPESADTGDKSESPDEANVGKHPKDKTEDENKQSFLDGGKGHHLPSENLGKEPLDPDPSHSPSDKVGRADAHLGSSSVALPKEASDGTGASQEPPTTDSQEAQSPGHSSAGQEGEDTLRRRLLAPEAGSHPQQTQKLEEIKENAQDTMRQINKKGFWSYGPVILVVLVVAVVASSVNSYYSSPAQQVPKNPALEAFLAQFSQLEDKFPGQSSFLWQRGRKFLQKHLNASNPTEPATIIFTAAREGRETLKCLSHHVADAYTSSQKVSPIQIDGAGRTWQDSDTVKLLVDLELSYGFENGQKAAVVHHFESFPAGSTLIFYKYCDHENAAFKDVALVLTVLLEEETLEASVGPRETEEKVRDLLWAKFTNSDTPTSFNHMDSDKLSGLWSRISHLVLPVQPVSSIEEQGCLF

SMILES: CC(c1ccccc1)C(O)C1C=CC2C(=O)N(c3ccccc3)C(=O)C2N1Nc1ccccc1F (stereo not given)
- composite z-score [1]: 1.26
- z-score [2]: -1.11 (inactive)
- z-score [3]: 1.15 (inactive)
- z-score [4]: -1.99 (inactive)
- composite z-score [5]: 2.87
- z-score [6]: 0.198 (inactive)
- composite z-score [7]: 0.0841
- composite z-score [8]: -0.138
- composite z-score [9]: 1.14
- composite z-score [10]: -0.0192
- composite z-score [11]: 0.308
- composite z-score [12]: 0.535
- composite z-score [13]: 1.09
- z-score [14]: -1.02 (inactive)
- composite z-score [15]: 0.356
- composite z-score [16]: 0.214
- composite z-score [17]: -0.0346
- composite z-score [18]: 0.683
- composite z-score [19]: -0.526
- composite z-score [20]: 0.913

SMILES: NC(=O)[C@@]1(CCS(=O)(=O)c2ccccc2)N=C(c2ccc(OCCCO)cc2)O[C@H]1c1ccccc1
- composite z-score [1]: 1.54
- z-score [2]: -0.0366 (inactive)
- z-score [3]: -1.58 (inactive)
- z-score [4]: -0.918 (inactive)
- composite z-score [5]: 3.6
- z-score [6]: 0.515 (inactive)
- composite z-score [7]: -0.046
- composite z-score [8]: -0.316
- composite z-score [9]: 0.667
- composite z-score [10]: -0.0703
- composite z-score [11]: 1.28
- composite z-score [12]: 0.518
- composite z-score [13]: 0.7
- z-score [14]: -0.675 (inactive)
- composite z-score [15]: 1.08
- composite z-score [16]: 0.953
- composite z-score [17]: -0.151
- composite z-score [18]: -0.437
- composite z-score [19]: 0.015
- composite z-score [20]: 0.564

SMILES: CCOC(=O)C[C@H]1[C@H](OC(=O)c2cc3ccccc3oc2=O)[C@@H](NC(=O)c2ccc3ccccc3c2)c2cc(OCCCO)ccc2N1C(=O)c1ccccc1
- composite z-score [1]: 1.13
- z-score [2]: -0.087 (inactive)
- z-score [3]: -1.05 (inactive)
- z-score [4]: 0.41 (inactive)
- composite z-score [5]: 1.6
- z-score [6]: 1.06 (inactive)
- composite z-score [7]: -0.139
- composite z-score [8]: 0.798
- composite z-score [9]: 0.983
- composite z-score [10]: -0.0829
- composite z-score [11]: 1.38
- composite z-score [12]: -0.151
- composite z-score [13]: -0.413
- z-score [14]: -1.28 (inactive)
- composite z-score [15]: 1.41
- composite z-score [16]: 0.939
- composite z-score [17]: 0.348
- composite z-score [18]: 0.906
- composite z-score [19]: 0.486
- composite z-score [20]: 0.447

SMILES: Cn1c2c(c3ccccc31)C(=O)C1NC2C=CC1(C)C(=O)OCc1ccccc1 (stereo not given)
- composite z-score [1]: 0.417
- z-score [2]: -0.566 (inactive)
- z-score [3]: 0.35 (inactive)
- z-score [4]: -0.233 (inactive)
- composite z-score [5]: 3.1
- z-score [6]: -1.01 (inactive)
- composite z-score [7]: -0.0097
- composite z-score [8]: -2.04
- composite z-score [9]: -0.258
- composite z-score [10]: -0.264
- composite z-score [11]: 1.15
- composite z-score [12]: 0.347
- composite z-score [13]: 1.26
- z-score [14]: 0.167 (inactive)
- composite z-score [15]: -0.667
- composite z-score [16]: -0.788
- composite z-score [17]: -1.57
- composite z-score [18]: -1.58
- composite z-score [19]: -2.53
- composite z-score [20]: 0.674

SMILES: CC(=O)NCCCC[C@@H]1NC(=O)[C@@H]2C[C@H](C(=O)NCCCCCC[N+](C)(C)C)[C@H](c3cccc(OCCO)c3)N2C1=O
- composite z-score [1]: 1.54
- z-score [2]: 0.801 (inactive)
- z-score [3]: 0.385 (inactive)
- z-score [4]: 1.1 (inactive)
- composite z-score [5]: 2.46
- z-score [6]: -0.104 (inactive)
- composite z-score [7]: 0.0283
- composite z-score [8]: 1.03
- composite z-score [9]: 1.02
- composite z-score [10]: -0.115
- composite z-score [11]: 1.13
- composite z-score [12]: -0.145
- composite z-score [13]: -0.0962
- z-score [14]: -0.0513 (inactive)
- composite z-score [15]: 1.23
- composite z-score [16]: 1.27
- composite z-score [17]: 0.341
- composite z-score [18]: 1.25
- composite z-score [19]: 1.45
- composite z-score [20]: 0.811

SMILES: [N-]=[N+]=NCc1ccccc1C[C@]1(C(=O)NCC(O)CO)COC(c2ccc(OCCCO)cc2)=N1 (stereo not given in full)
- composite z-score [1]: 0.638
- z-score [2]: -0.319 (inactive)
- z-score [3]: -3.05 (inactive)
- z-score [4]: 0.113 (inactive)
- composite z-score [5]: 2.54
- z-score [6]: 1.34 (inactive)
- composite z-score [7]: 0.841
- composite z-score [8]: -0.185
- composite z-score [9]: -0.172
- composite z-score [10]: 0.204
- composite z-score [11]: 1.08
- composite z-score [12]: 1.22
- composite z-score [13]: 1.5
- z-score [14]: 1.1 (inactive)
- composite z-score [15]: -0.0207
- composite z-score [16]: -0.493
- composite z-score [17]: -1.13
- composite z-score [18]: 0.324
- composite z-score [19]: -0.372
- composite z-score [20]: 0.462

SMILES: COCCOC(=O)N1C(=O)[C@@]2(c3cc(C#Cc4ccc(OC)cc4)ccc31)[C@H](C(N)=O)[C@H]1C(=O)O[C@H](c3ccccc3)[C@H](c3ccccc3)N1[C@@H]2c1ccc(O)cc1
- composite z-score [1]: -1.57
- z-score [2]: -0.613 (inactive)
- z-score [3]: -0.0532 (inactive)
- z-score [4]: 0.333 (inactive)
- composite z-score [5]: -0.839
- z-score [6]: 1.84 (inactive)
- composite z-score [7]: -0.264
- composite z-score [8]: -2.13
- composite z-score [9]: -1.35
- composite z-score [10]: -0.627
- composite z-score [11]: 0.356
- composite z-score [12]: -0.76
- composite z-score [13]: -0.318
- z-score [14]: -0.298 (inactive)
- composite z-score [15]: -1.67
- composite z-score [16]: -1.53
- composite z-score [17]: -1.67
- composite z-score [18]: -1.95
- composite z-score [19]: -2.42
- composite z-score [20]: -0.115

SMILES: C=CC[C@@]1(C(=O)NCCN2CCOCC2)N=C(c2ccc(OCCCO)cc2)O[C@@H]1c1ccccc1CN=[N+]=[N-]
- composite z-score [1]: 1.56
- z-score [2]: -1.46 (inactive)
- z-score [3]: -1.18 (inactive)
- z-score [4]: -0.548 (inactive)
- composite z-score [5]: 3.02
- z-score [6]: 0.0499 (inactive)
- composite z-score [7]: 0.149
- composite z-score [8]: -0.0392
- composite z-score [9]: 0.19
- composite z-score [10]: -0.0735
- composite z-score [11]: 1.02
- composite z-score [12]: 1.06
- composite z-score [13]: 1.3
- z-score [14]: -1.05 (inactive)
- composite z-score [15]: 0.205
- composite z-score [16]: 0.62
- composite z-score [17]: -0.357
- composite z-score [18]: 0.221
- composite z-score [19]: 0.137
- composite z-score [20]: 1.46

SMILES: Cc1ccc(S(=O)(=O)N2CC(C(=O)O)=CCC2c2ccccc2)cc1 (stereo not given)
- composite z-score [1]: 0.461
- z-score [2]: -0.224 (inactive)
- z-score [3]: 1.29 (inactive)
- z-score [4]: -0.0893 (inactive)
- composite z-score [5]: 2.89
- z-score [6]: -1.11 (inactive)
- composite z-score [7]: 0.431
- composite z-score [8]: -1.22
- composite z-score [9]: -0.231
- composite z-score [10]: 0.254
- composite z-score [11]: 1.11
- composite z-score [12]: 0.133
- composite z-score [13]: 0.696
- z-score [14]: 0.566 (inactive)
- composite z-score [15]: -0.265
- composite z-score [16]: -0.5
- composite z-score [17]: -0.638
- composite z-score [18]: -0.95
- composite z-score [19]: -1.6
- composite z-score [20]: -0.538

SMILES: C=CC[C@@]1(C(=O)OC)N=C(c2ccc(OCCCO)cc2)O[C@@H]1c1ccccc1CN=[N+]=[N-]
- composite z-score [1]: 1.3
- z-score [2]: -3.29 (inactive)
- z-score [3]: -4.42 (inactive)
- z-score [4]: 6.32 (inactive)
- composite z-score [5]: 1.41
- z-score [6]: 1.21 (inactive)
- composite z-score [7]: 0.0427
- composite z-score [8]: 0.744
- composite z-score [9]: -0.159
- composite z-score [10]: -0.0531
- composite z-score [11]: 1.55
- composite z-score [12]: -0.0877
- composite z-score [13]: 0.892
- z-score [14]: -1.54 (inactive)
- composite z-score [15]: -0.216
- composite z-score [16]: -0.215
- composite z-score [17]: -0.328
- composite z-score [18]: 0.201
- composite z-score [19]: -0.231
- composite z-score [20]: 1.15
